Measurements reported in PubChem BioAssay (NCI).
This is part of a sample that, as a whole, favours compounds with a hit. Of some 83,000 tested, about 20% had one in any assay.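 Activity criterion: percent growth below 10, measured after cells in 96-well plates were exposed to a single compound concentration for 48 hours.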 A number with no mark means an inactive call.

System: HL-60(TB) leukemia
Assay: NCI-60 one-dose screen, 48 h (100 = growth as untreated, 0 = no growth, -100 = all killed)
Conditions: 10 µM unless noted

SMILES | growth
COc1cc(/C=N/NC(=O)CCN2c3ccccc3Sc3ccccc32)cc(OC)c1OC | 77.9%
CCN(CC)CCOC(COc1cc(C)cc(C)c1)COc1cc(C)cc(C)c1 | 20.3%
O=C(O)C1CN(c2cccc(Cl)c2)N(c2cccc(Cl)c2)C1=O (stereo not drawn) | 95.3%
